The results in this text go back to PubChem BioAssay (EPA / NIEHS).

Details in all cases: mRNA level, 48 h; actives raise or lower the signal
Read-out in assay [1]: Alkaline Phosphatase, Placental (ALPP) gene, ALPP (gene 250)
Description: LTEA_HepaRG_ALPP: Life Technologies and Expression Analysis (LTEA) Assay for Alkaline Phosphatase, Placental (ALPP) gene using HepaRG (AID 2283468). A digest of the protocol:
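Using human liver HepaRG cells, chemicals are tested in duplicate over 48 h at half-log concentrations topping at 100 uM; phenobarbital 1 mM serves as induction control. ALPP mRNA change by qRT-PCR, bidirectional fit against vehicle.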

Read-out in assay [2]: Bcl-2 (BAD) gene, BAD (gene 572)
Description: LTEA_HepaRG_BAD: Life Technologies and Expression Analysis (LTEA) Assay for Bcl-2 (BAD) gene using HepaRG (AID 2283469). In a few lines:
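BAD transcript change, measured by qRT-PCR against three housekeeping genes and fitted in both directions relative to 0.5% DMSO, after 48 h chemical treatment of human HepaRG liver cells at concentrations up to 100 uM.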

Read-out in assay [3]: Bcl-2 (BAX) gene, BAX (gene 581)
Description: LTEA_HepaRG_BAX: Life Technologies and Expression Analysis (LTEA) Assay for Bcl-2 (BAX) gene using HepaRG (AID 2283470). In a few lines: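 Differentiated HepaRG cells exposed 48 h in serum-free induction medium, eight half-log concentrations from 100 uM, in duplicate, 0.5% DMSO vehicle. BAX mRNA by TaqMan qRT-PCR, normalised to ACTB, GAPDH and POLR2A.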

Read-out in assay [4]: adenosine kinase (ADK) gene, ADK (gene 132)
Description: LTEA_HepaRG_ADK: Life Technologies and Expression Analysis (LTEA) Assay for adenosine kinase (ADK) gene using HepaRG (AID 2283471). A digest of the protocol:
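Read-out is ADK transcript level measured by qRT-PCR and normalised to three housekeeping genes. Cells are human HepaRG, dosed for 48 h at up to 100 uM in 0.5% DMSO. Gain or loss of signal is fitted against DMSO controls.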

Read-out in assay [5]: Alpha-fetoprotein (AFP) gene, AFP (gene 174)
Put plainly: LTEA_HepaRG_AFP: Life Technologies and Expression Analysis (LTEA) Assay for Alpha-fetoprotein (AFP) gene using HepaRG (AID 2283472). In a few lines:
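Differentiated human HepaRG cells exposed 48 h in serum-free induction medium, 8-point half-log series from 100 uM in 0.5% DMSO, duplicate. AFP mRNA by qRT-PCR, normalized to ACTB, GAPDH, POLR2A; bidirectional fit vs DMSO.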

Read-out in the next assay: BCL2L11 (gene 10018)
Description: LTEA_HepaRG_BCL2L11: Life Technologies and Expression Analysis (LTEA) Assay for Bcl-2 (BCL2L11) gene using HepaRG (AID 2283473). A digest of the protocol: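 Human hepatic HepaRG cultures are treated 48 h with test chemicals (maximum 100 uM, 0.5% DMSO vehicle). Expression of BCL2L11 is measured by qRT-PCR against ACTB, GAPDH and POLR2A, with activity in either direction scored relative to vehicle.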

Read-out in assay [6]: Apolipoprotein A-V (APOA5) gene, APOA5 (gene 116519)
Description: LTEA_HepaRG_APOA5: Life Technologies and Expression Analysis (LTEA) Assay for Apolipoprotein A-V (APOA5) gene using HepaRG (AID 2283474). A digest of the protocol: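 Concentration-response of APOA5 expression in HepaRG: eight half-log doses to 100 uM, 48 h, qRT-PCR normalized to ACTB/GAPDH/POLR2A, bidirectional fitting with 0.5% DMSO as baseline.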

Read-out in assay [7]: Apoptosis regulator Bcl-2 (Homo sapiens) (UniProt P10415)
Description: LTEA_HepaRG_BCL2: Life Technologies and Expression Analysis (LTEA) Assay for Bcl-2 gene using HepaRG (AID 2283475). A digest of the protocol: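 Differentiated human HepaRG cells in serum-free induction medium exposed 48 h, in duplicate, to 8-point half-log series from 100 uM in 0.5% DMSO. BCL2 mRNA by qRT-PCR (TaqMan/Fluidigm), normalized to ACTB, GAPDH, POLR2A; bidirectional fit against DMSO.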

Read-out in assay [8]: Bcl-2 (BID) gene, BID (gene 637)
Description: LTEA_HepaRG_BID: Life Technologies and Expression Analysis (LTEA) Assay for Bcl-2 (BID) gene using HepaRG (AID 2283476). A digest of the protocol:
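Gene expression by qRT-PCR in HepaRG cells after 48 h exposure, duplicate wells, eight half-log concentrations topping at 100 uM in 0.5% DMSO. Normalized to ACTB, GAPDH, POLR2A; bidirectional fitting relative to DMSO.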

Read-out in another assay: Caspase-3 (Homo sapiens) (UniProt P42574)
Put plainly: LTEA_HepaRG_CASP3: Life Technologies and Expression Analysis (LTEA) Assay for cysteine-aspartic acid protease (CASP3) using HepaRG (AID 2283477). In a few lines:
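Transcript-level assay: CASP3 mRNA in human HepaRG after 48 h treatment, eight half-log concentrations from 100 uM in 0.5% DMSO, quantified by qRT-PCR.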

Read-out in assay [9]: Cytochrome P450 (CYP24A1), CYP24A1 (gene 1591)
Description: LTEA_HepaRG_CYP24A1: Life Technologies and Expression Analysis (LTEA) Assay for Cytochrome P450 (CYP24A1) using HepaRG (AID 2283478). A digest of the protocol: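 Gene expression of CYP24A1 by TaqMan qRT-PCR in HepaRG after 48 h treatment, highest concentration 100 uM; activity fitted in both directions relative to DMSO vehicle.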

Read-out in assay [10]: Cytochrome P450 (CYP1A2), CYP1A2 (gene 1544)
Description: LTEA_HepaRG_CYP1A2: Life Technologies and Expression Analysis (LTEA) Assay for Cytochrome P450 (CYP1A2) using HepaRG (AID 2283479). In a few lines:
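In duplicate wells, HepaRG cultures maintained in 0.5% DMSO were treated 48 h across an 8-point, half-log series topping at 100 uM; phenobarbital (1 mM) served as induction control. Expression was read by qRT-PCR.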

Read-out in assay [11]: cysteine-aspartic acid protease (CASP8), CASP8 (gene 841)
Put plainly: LTEA_HepaRG_CASP8: Life Technologies and Expression Analysis (LTEA) Assay for cysteine-aspartic acid protease (CASP8) using HepaRG (AID 2283480). In a few lines:
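HepaRG, 48 h exposure, duplicate wells; 8 conc, half-log from 100 uM, 0.5% DMSO. Serum-free induction medium. CASP8 mRNA by TaqMan qRT-PCR, norm. ACTB/GAPDH/POLR2A; gain/loss fitted vs DMSO.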

Read-out in assay [12]: Cytochrome P450 (CYP2B6), CYP2B6 (gene 1555)
Put plainly: LTEA_HepaRG_CYP2B6: Life Technologies and Expression Analysis (LTEA) Assay for Cytochrome P450 (CYP2B6) using HepaRG (AID 2283481). A digest of the protocol: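 Human HepaRG, 48 h dosing, 0.5% DMSO vehicle, top dose 100 uM. CYP2B6 transcript by qRT-PCR, housekeeping-normalized, bidirectional curve fit.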

Read-out in assay [13]: Cytochrome P450 2C19 (Homo sapiens) (UniProt P33261)
Description: LTEA_HepaRG_CYP2C19: Life Technologies and Expression Analysis (LTEA) Assay for CYP2C19 using HepaRG (AID 2283482). In a few lines: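 Endpoint: CYP2C19 mRNA change, bidirectional fit vs 0.5% DMSO. Cells: HepaRG, 48 h exposure, eight-point series topping at 100 uM. Quantitation: qRT-PCR normalized to ACTB, GAPDH, POLR2A.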

Read-out in a further assay: CYP2C8 (gene 1558)
Description: LTEA_HepaRG_CYP2C8: Life Technologies and Expression Analysis (LTEA) Assay for CYP2C8 using HepaRG (AID 2283483). In a few lines: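 CYP2C8 mRNA induction or loss, by qRT-PCR normalized to ACTB/GAPDH/POLR2A, is read in HepaRG cells after 48 h treatment. Concentrations run from 100 uM down in half-log dilutions, with 0.5% DMSO as vehicle and baseline.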

Read-out in another assay: CYP2C9 (gene 1559)
Put plainly: LTEA_HepaRG_CYP2C9: Life Technologies and Expression Analysis (LTEA) Assay for CYP2C9 using HepaRG (AID 2283484). A digest of the protocol:
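Cells plated 48 h, switched to serum-free induction medium, then treated in duplicate for 48 h at eight concentrations (max 100 uM, 0.5% DMSO). RNA then analysed by qRT-PCR for CYP2C9; curves fitted in both directions relative to DMSO.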

Read-out in the next assay: CYP2E1 (gene 1571)
Description: LTEA_HepaRG_CYP2E1: Life Technologies and Expression Analysis (LTEA) Assay for CYP2E1 using HepaRG (AID 2283485). In a few lines:
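HepaRG cells, plated 48 h, then exposed 48 h in serum-free induction medium to eight half-log concentrations from 100 uM in 0.5% DMSO, duplicate. CYP2E1 mRNA by qRT-PCR, normalized to ACTB/GAPDH/POLR2A; bidirectional fit versus DMSO.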

Read-out in another assay: CYP4A11 (gene 1579)
Put plainly: LTEA_HepaRG_CYP4A11: Life Technologies and Expression Analysis (LTEA) Assay for CYP4A11 using HepaRG (AID 2283486). A digest of the protocol: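 Human hepatic HepaRG cultures receive duplicate 48 h exposures across a concentration-response series topping at 100 uM. Expression changes in CYP4A11 are measured by qRT-PCR relative to DMSO controls.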

Read-out in assay [14]: Cytochrome P450 3A4 (Homo sapiens) (UniProt P08684)
Put plainly: LTEA_HepaRG_CYP3A4: Life Technologies and Expression Analysis (LTEA) Assay for CYP3A4 using HepaRG (AID 2283487). A digest of the protocol: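 HepaRG, 48 h exposure, 8-pt CRC from 100 uM (half-log), 0.5% DMSO, duplicates; serum-free induction medium. Readout: CYP3A4 mRNA, qRT-PCR, ACTB/GAPDH/POLR2A normalization. Bidirectional fit vs DMSO.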

Active and inactive are the calls of the source. How the source made its calls: active means hit-call score of the fitted dose curve at least 0.9, where 1 is the maximum; inactive means score below 0.9.

Sequence of Apoptosis regulator Bcl-2 (Homo sapiens) (P10415 whole entry, looked up): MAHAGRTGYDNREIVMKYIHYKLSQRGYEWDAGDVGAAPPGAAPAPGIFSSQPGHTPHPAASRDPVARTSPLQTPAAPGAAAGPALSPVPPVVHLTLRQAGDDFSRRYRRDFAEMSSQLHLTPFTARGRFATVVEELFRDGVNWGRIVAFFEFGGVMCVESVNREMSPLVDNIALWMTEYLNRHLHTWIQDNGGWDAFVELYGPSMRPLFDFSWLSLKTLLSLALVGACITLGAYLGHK
Sequence of Cytochrome P450 2C19 (Homo sapiens) (P33261 whole entry, looked up): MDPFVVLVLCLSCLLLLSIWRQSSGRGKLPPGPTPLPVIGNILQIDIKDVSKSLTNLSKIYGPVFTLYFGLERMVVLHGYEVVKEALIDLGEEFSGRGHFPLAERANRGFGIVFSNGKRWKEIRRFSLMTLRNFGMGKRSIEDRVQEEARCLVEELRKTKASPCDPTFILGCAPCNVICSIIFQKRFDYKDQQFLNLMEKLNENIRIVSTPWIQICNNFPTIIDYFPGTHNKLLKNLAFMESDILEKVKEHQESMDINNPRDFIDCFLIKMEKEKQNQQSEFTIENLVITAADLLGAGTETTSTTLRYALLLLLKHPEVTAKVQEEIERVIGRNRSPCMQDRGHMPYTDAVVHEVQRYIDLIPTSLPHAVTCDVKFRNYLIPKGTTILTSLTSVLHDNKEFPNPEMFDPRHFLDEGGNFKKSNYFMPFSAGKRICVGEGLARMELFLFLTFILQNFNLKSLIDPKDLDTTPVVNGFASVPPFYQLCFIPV
Sequence of Caspase-3 (Homo sapiens) (P42574 whole entry, looked up): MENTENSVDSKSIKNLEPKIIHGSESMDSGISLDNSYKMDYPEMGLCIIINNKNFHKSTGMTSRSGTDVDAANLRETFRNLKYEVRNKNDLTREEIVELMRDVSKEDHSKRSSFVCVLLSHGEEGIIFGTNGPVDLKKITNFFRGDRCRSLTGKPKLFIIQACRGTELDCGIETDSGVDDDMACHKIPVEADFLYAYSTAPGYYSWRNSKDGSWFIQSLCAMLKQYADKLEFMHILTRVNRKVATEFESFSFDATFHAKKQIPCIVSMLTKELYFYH
Sequence of Cytochrome P450 3A4 (Homo sapiens) (P08684 whole entry, looked up): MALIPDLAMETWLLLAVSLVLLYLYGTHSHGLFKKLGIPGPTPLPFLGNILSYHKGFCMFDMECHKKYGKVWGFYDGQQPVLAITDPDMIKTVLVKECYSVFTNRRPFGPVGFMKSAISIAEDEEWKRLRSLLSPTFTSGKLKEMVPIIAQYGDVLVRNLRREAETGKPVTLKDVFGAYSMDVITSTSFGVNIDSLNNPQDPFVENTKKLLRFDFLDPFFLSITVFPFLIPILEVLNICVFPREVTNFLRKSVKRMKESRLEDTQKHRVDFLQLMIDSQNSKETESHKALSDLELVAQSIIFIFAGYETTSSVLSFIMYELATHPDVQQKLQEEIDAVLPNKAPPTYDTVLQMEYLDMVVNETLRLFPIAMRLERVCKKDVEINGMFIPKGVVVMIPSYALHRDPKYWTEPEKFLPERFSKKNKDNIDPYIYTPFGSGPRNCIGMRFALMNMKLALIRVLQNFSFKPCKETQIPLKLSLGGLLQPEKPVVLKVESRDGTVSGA

The AC50 is the concentration giving half of the maximal activity seen. Consider `CN(C)c1nc(=O)n(C2CCCCC2)c(=O)n1C`, for which the AC50 in assay [1] was 12.5 µM (active); in [12], 33.6 µM (active); in [14], 50 µM (active). Besides, the outcome (in assay [2]; in assay [3]; in assay [4]; in assay [5]; in the assay with BCL2L11 (gene 10018); in [6]) was inactive. The compound was classed as inactive (in assay [7]; in [8]; with Caspase-3 (Homo sapiens); in assay [9]; in assay [10]; in assay [11]). In addition, the compound was classed as inactive (in [13]; with CYP2C8 (gene 1558); in the assay with CYP2C9 (gene 1559); with CYP2E1 (gene 1571); with CYP4A11 (gene 1579)).
As for `CCOC(=O)C(O)(c1ccc(Cl)cc1)c1ccc(Cl)cc1`, the result (in assay [1]; in assay [2]; in assay [3]; in assay [4]; in assay [5]; with BCL2L11 (gene 10018)) was inactive. Besides, the compound was classed as inactive (in [6]; in assay [7]; in assay [8]; with Caspase-3 (Homo sapiens); in assay [9]; in assay [11]). In addition, the compound was classed as inactive (in [13]; in the assay with CYP2C9 (gene 1559); in assay [14]). Besides, the concentration at half-maximal activity (AC50) was 66.5 µM (active) in assay [10]; 69.1 µM (active) in assay [12]; 21.6 µM (active) with CYP2C8 (gene 1558); 30.4 µM (active) with CYP2E1 (gene 1571); 20.4 µM (active) with CYP4A11 (gene 1579).
Regarding `Oc1ccc(C(c2ccc(O)cc2)(C(F)(F)F)C(F)(F)F)cc1`, the AC50 is 83 µM (active) in assay [1]; 81.6 µM (active) in assay [4]; 78.9 µM (active) with BCL2L11 (gene 10018); 92 µM (active) in assay [12]; 85.8 µM (active) in assay [13]; 79.4 µM (active) with CYP2E1 (gene 1571). For the same compound, the figures for the half-maximal activity concentration (AC50) (with CYP4A11 (gene 1579); in [14]) were 76.6 µM (active) and 81.7 µM (active), respectively. The call (in assay [2]; in assay [3]; in assay [5]; in assay [6]; in assay [7]; in the assay with Caspase-3 (Homo sapiens)) was inactive. Further, the compound was called inactive (in [9]; in assay [10]; in assay [11]; in the assay with CYP2C8 (gene 1558); with CYP2C9 (gene 1559)).
